PubChem BioAssay (Tox21)
Where “and” joins values, the source holds several entries; their conditions need not be identical. Equal values may be shown once. Results filed as inconclusive are left out. Where a call stands in place of a potency, no number is given. Calls of active or inactive are those of the source. Unless noted, calls come from the whole dose curve.

Test system: not listed separately
Experiment: qHTS assay to identify small molecule antagonists of the estrogen receptor beta (ER-beta) signaling pathway - cell viability counter screen (AID 1259382; active = well fitted cell-killing curve with a large enough effect in the repeat runs; note: nearly all actives have a fitted effect of over 55% in size; note: potency is the fitted concentration of half-maximal effect;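 for activity change, negative = cytotoxicity: HEK293T cells carrying ER-beta-UAS-bla reporter stimulated with estradiol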)
Settings: ER-beta-UAS-bla HEK293T viability, CellTiter-Glo luminescence, 16 h; series mostly up to 92.4 µM
Procedure, shortened: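 Tox21 10K library tested in qHTS format on ER-beta-bla HEK293T cells stimulated with 1nM E2; 16 hr treatment at 37C. Same-well CellTiter-Glo luminescence served as the cell viability measure.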

Row | SMILES | Potency | activity change, negative = cytotoxicity
1 | CC1=C2C[C@H]3[C@@H](CC=C4C[C@@H](O)CC[C@@]43C)[C@@H]2CC[C@]12O[C@@H]1C[C@H](C)CN[C@H]1[C@H]2C | inactive | 
2 | CCCCC(CC)COC(=O)c1ccccc1C(=O)OCC(CC)CCCC (configuration not stated) | inactive | 
3 | c1csc(-c2ccc(-c3cccs3)s2)c1 | inactive | 
4 | CNC(C)(C)Cc1ccccc1 | inactive | 
5 | CNC(=O)O/N=C(\C)C(C)S(C)(=O)=O (configuration not stated) | inactive | 
6 | C[C@]12Cc3cn[nH]c3C[C@@H]1CC[C@@H]1[C@@H]2CC[C@@]2(C)[C@H]1CC[C@]2(C)O | 6.68 µM (active) | 
7 | CC1CCCC1 | inactive | 
8 | CCOP(=O)(Sc1ccccc1)Sc1ccccc1 | inactive | 
9 | CCOP(=S)(OCC)Oc1cc(C)nc(N(CC)CC)n1 | inactive | 
10 | CCCN | inactive | 
11 | O=S1(=O)OCC2C(CO1)C1(Cl)C(Cl)=C(Cl)C2(Cl)C1(Cl)Cl (configuration not stated) | inactive | 
12 | CN=C=O | inactive | 
13 | Cc1cc2c3c(c1)C(c1ccccc1)=N[C@@H](NC(=O)c1ccncc1)C(=O)N3CC2 | inactive | 
14 | CN(C)CCc1c[nH]c2ccccc12 | inactive | 
15 | ClC1(Cl)C2(Cl)C3(Cl)C4(Cl)C(Cl)(Cl)C5(Cl)C3(Cl)C1(Cl)C5(Cl)C24Cl (configuration not stated) | inactive | 
16 | CN1C(=O)[C@@H](NC(=O)c2cc3ccccc3[nH]2)N=C(c2ccccc2)c2ccccc21 | inactive | 
17 | COP(=O)(OC)O/C(=C\Cl)c1cc(Cl)c(Cl)cc1Cl | inactive | 
18 | CCOP(=S)(OCC)SC(CCl)N1C(=O)c2ccccc2C1=O (configuration not stated) | inactive | 
19 | Clc1c(Cl)c(Cl)c(Cl)c(Cl)c1Cl |  | 8.34% [at 8.39 µM] (inactive)
20 | CCCCCCCc1ccc(O)cc1 | 48.6 µM (active) | 
21 | CCNS(=O)(=O)C(F)(F)C(F)(F)C(F)(F)C(F)(F)C(F)(F)C(F)(F)C(F)(F)C(F)(F)F | inactive | 
22 | CN1CCc2cc(Cl)c(O)cc2[C@H]2c3ccccc3CC[C@@H]21 | inactive | 
23 | O=C1C2(Cl)C3(Cl)C4(Cl)C(Cl)(Cl)C5(Cl)C3(Cl)C1(Cl)C5(Cl)C24Cl (configuration not stated) | 26.9 µM (active) and 58.5 µM (active) | 
24 | O=S(=O)(NS(=O)(=O)C(F)(F)F)C(F)(F)F | inactive | 
25 | CCC1(CC)C(=O)N=C(O)NC1=O | inactive | 
26 | CCO/N=C(\CC)C1=C(O)CC(c2c(C)cc(C)cc2C)CC1=O (configuration not stated) | inactive | 
27 | c1ccc2c(c1)cc1ccc3cccc4ccc2c1c34 | inactive | 
28 | CSC(C)(C)/C=N/O | inactive | 

Molecular target: Estrogen receptor (Homo sapiens) (UniProt P03372)
Sequence (P03372 whole entry, looked up): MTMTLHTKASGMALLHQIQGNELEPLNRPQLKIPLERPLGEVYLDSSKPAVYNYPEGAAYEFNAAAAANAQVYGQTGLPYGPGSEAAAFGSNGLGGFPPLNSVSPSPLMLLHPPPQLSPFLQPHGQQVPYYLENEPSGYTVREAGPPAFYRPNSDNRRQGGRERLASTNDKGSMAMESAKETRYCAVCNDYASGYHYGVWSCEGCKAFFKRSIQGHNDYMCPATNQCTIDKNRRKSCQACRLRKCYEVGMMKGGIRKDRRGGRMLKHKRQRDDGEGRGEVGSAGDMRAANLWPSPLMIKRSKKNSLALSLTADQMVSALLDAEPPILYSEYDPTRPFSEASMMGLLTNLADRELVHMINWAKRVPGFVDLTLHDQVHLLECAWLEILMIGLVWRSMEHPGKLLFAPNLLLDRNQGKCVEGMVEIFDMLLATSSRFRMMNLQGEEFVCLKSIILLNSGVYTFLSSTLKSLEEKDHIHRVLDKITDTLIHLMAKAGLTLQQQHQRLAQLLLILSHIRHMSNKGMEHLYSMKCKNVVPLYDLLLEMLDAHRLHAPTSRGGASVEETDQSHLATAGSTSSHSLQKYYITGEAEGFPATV
Experiment: qHTS assay to identify small molecule agonists of the estrogen receptor alpha (ER-alpha) signaling pathway in the presence of an antagonist (AID 1259383); note: nearly all actives have a fitted effect of over 15% in size; note: potency is the fitted concentration of half-maximal effect
Settings: VM7Luc4E2 cells, ERE-luciferase, +ICI-182,780, 22 h; series mostly up to 92.4 µM
Procedure, shortened: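 In VM7Luc4E2 cells, 4,000 per well, compounds at 15 concentrations were co-incubated 22hr at 37C with 10.0nM final ICI-182,780. Luminescence from the stably transfected 4×ERE-luciferase reporter was recorded 30min after ONE-Glo addition.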

Row | SMILES | Potency
29 | CC1=C2C[C@H]3[C@@H](CC=C4C[C@@H](O)CC[C@@]43C)[C@@H]2CC[C@]12O[C@@H]1C[C@H](C)CN[C@H]1[C@H]2C | inactive
30 | CCCCC(CC)COC(=O)c1ccccc1C(=O)OCC(CC)CCCC (configuration not stated) | 27.3 µM (active)
31 | CC[N+]1(CC)CCC(OC(=O)C(O)(c2ccccc2)c2ccccc2)C1 (configuration not stated) | inactive
32 | N#CCCl | inactive
33 | CCOP(=O)(Sc1ccccc1)Sc1ccccc1 | inactive
34 | CCOP(=S)(OCC)Oc1cc(C)nc(N(CC)CC)n1 | inactive
35 | Clc1ccc(C(c2ccc(Cl)cc2)C(Cl)Cl)cc1 | inactive
36 | O=S1(=O)OCC2C(CO1)C1(Cl)C(Cl)=C(Cl)C2(Cl)C1(Cl)Cl (configuration not stated) | inactive
37 | CC(Cc1ccc2c(c1)OCO2)NO (configuration not stated) | inactive
38 | Cc1cc2c3c(c1)C(c1ccccc1)=N[C@@H](NC(=O)c1ccncc1)C(=O)N3CC2 | inactive
39 | ClC1(Cl)C2(Cl)C3(Cl)C4(Cl)C(Cl)(Cl)C5(Cl)C3(Cl)C1(Cl)C5(Cl)C24Cl (configuration not stated) | inactive
40 | COP(=S)(OC)Oc1nc(Cl)c(Cl)cc1Cl | inactive
41 | O=P(Cl)(Cl)Cl | inactive
42 | COP(=O)(OC)O/C(=C\Cl)c1cc(Cl)c(Cl)cc1Cl | inactive
43 | CCN(CC)C(=S)S | inactive
44 | CCCCCCCc1ccc(O)cc1 | inactive
45 | Cc1c([N+](=O)[O-])c(C)c([N+](=O)[O-])c(C(C)(C)C)c1[N+](=O)[O-] | inactive
46 | CN1CCc2cc(Cl)c(O)cc2[C@H]2c3ccccc3CC[C@@H]21 | inactive
47 | CCC1(CC)C(=O)N=C(O)NC1=O | inactive
48 | CCO/N=C(\CC)C1=C(O)CC(c2c(C)cc(C)cc2C)CC1=O (configuration not stated) | inactive
49 | ClC1=C(Cl)[C@]2(Cl)[C@@H]3[C@H]4C[C@H]([C@@H]5O[C@H]45)[C@@H]3[C@@]1(Cl)C2(Cl)Cl | inactive
50 | CSC(C)(C)/C=N/O | inactive

Test system: not listed separately
Experiment: qHTS assay to identify small molecule agonists or antagonists of the thyroid stimulating hormone receptor (TSHR) signaling pathway - wild type cell line counter screen (AID 1259384)
Settings: HEK293 wild type, cAMP HTRF counter-screen; series mostly up to 92.4 µM
Procedure, shortened: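 Wild-type HEK293 cells were plated 18 h at 37 C/5% CO2, pin-dosed with compound plus Ro20-1724 medium, held 30 min at room temperature, then given cAMP-d2 and anti-cAMP-cryptate; fluorescence was read after 1 h. Fifteen concentrations, triplicate.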

Row | SMILES | Potency | cAMP activity change
51 | CC1=C2C[C@H]3[C@@H](CC=C4C[C@@H](O)CC[C@@]43C)[C@@H]2CC[C@]12O[C@@H]1C[C@H](C)CN[C@H]1[C@H]2C | inactive | 
52 | CCCCC(CC)COC(=O)c1ccccc1C(=O)OCC(CC)CCCC (configuration not stated) | inactive | 
53 | CC[N+]1(CC)CCC(OC(=O)C(O)(c2ccccc2)c2ccccc2)C1 (configuration not stated) | inactive | 
54 | CNC(C)(C)Cc1ccccc1 | inactive | 
55 | CCCCON=O | inactive | 
56 | CNC(=O)O/N=C(\C)C(C)S(C)(=O)=O (configuration not stated) | inactive | 
57 | N#CCCl | inactive | 
58 | C[C@]12Cc3cn[nH]c3C[C@@H]1CC[C@@H]1[C@@H]2CC[C@@]2(C)[C@H]1CC[C@]2(C)O | inactive | 
59 | CC1CCCC1 | inactive | 
60 | Clc1ccc(C(c2ccc(Cl)cc2)C(Cl)Cl)cc1 | inactive | 
61 | CCCN | inactive | 
62 | O=S1(=O)OCC2C(CO1)C1(Cl)C(Cl)=C(Cl)C2(Cl)C1(Cl)Cl (configuration not stated) | inactive | 
63 | CN=C=O | inactive | 
64 | Cc1cc2c3c(c1)C(c1ccccc1)=N[C@@H](NC(=O)c1ccncc1)C(=O)N3CC2 | inactive | 
65 | CN(C)CCc1c[nH]c2ccccc12 | inactive | 
66 | ClC1(Cl)C2(Cl)C3(Cl)C4(Cl)C(Cl)(Cl)C5(Cl)C3(Cl)C1(Cl)C5(Cl)C24Cl (configuration not stated) | inactive | 
67 | CN1C(=O)[C@@H](NC(=O)c2cc3ccccc3[nH]2)N=C(c2ccccc2)c2ccccc21 | inactive | 
68 | O=P(Cl)(Cl)Cl | inactive | 
69 | O=c1[nH]c(Cl)c(Cl)cc1Cl | inactive | 
70 | CCN(CC)C(=S)S | inactive | 
71 | Clc1c(Cl)c(Cl)c(Cl)c(Cl)c1Cl |  | -1.12% [at 8.39 µM, stronger effect = higher value] (inactive)
72 | CCCCCCCc1ccc(O)cc1 | inactive | 
73 | CCNS(=O)(=O)C(F)(F)C(F)(F)C(F)(F)C(F)(F)C(F)(F)C(F)(F)C(F)(F)C(F)(F)F | inactive | 
74 | O=C1C2(Cl)C3(Cl)C4(Cl)C(Cl)(Cl)C5(Cl)C3(Cl)C1(Cl)C5(Cl)C24Cl (configuration not stated) | inactive | 
75 | ClC1=C(Cl)[C@]2(Cl)[C@@H]3[C@H]4C[C@H]([C@@H]5O[C@H]45)[C@@H]3[C@@]1(Cl)C2(Cl)Cl | inactive | 
76 | c1ccc2c(c1)cc1ccc3cccc4ccc2c1c34 | inactive | 
77 | CSC(C)(C)/C=N/O | inactive | 
